Drawing on PubChem BioAssay, this text covers composite z-score and z-score for five compounds.

A short description of experiment [1]: small molecules captured by biotinylated probe aFSTL3 – biochemical, small-molecule microarray, fluorescence 635/667, stem cell growth factor project, primary screen (AID 1064).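 Note: measures binding of the biotinylated anti-FSTL3 antibody to printed compounds.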 Particulars: higher = more signal.
The nature of experiment [2]: binders from COS7 lysate, DM2A8 probe, primary screen, torsin A project, cell lysate, small-molecule microarray, fluorescence 635/667 (AID 1065). The conditions noted are these: higher = more signal, COS7 lysate expressing mutant human TOR1A.
Experiment [3] can be described thus: small molecules captured by biotinylated probe aFGF2 – biochemical, small-molecule microarray, fluorescence 635/667, stem cell growth factor project, primary screen (AID 1067).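 Note: measures binding of biotinylated aFGF2 protein to printed compounds on slides; z-score merges feature fluorescence and signal-to-noise across triplicate slides.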 The conditions noted are these: higher = more signal.
Experiment [4] can be described thus: small molecules captured by biotinylated probe aFGF10 – biochemical, small-molecule microarray, fluorescence 635/667, stem cell growth factor project, primary screen (AID 1071).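 Note: score merges 667 nm spot intensity and signal to noise from triplicate slides.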 The conditions noted are these: higher = more signal.
In experiment [5] the target is Neurogenic locus notch homolog protein 2 (Homo sapiens) (UniProt Q04721). Nature of the experiment: small molecules binding Notch2 protein – biochemical, small-molecule microarray, 635 nm fluorescence, stem cell growth factors, primary screen (AID 1073). The conditions noted are these: higher = more signal.
The target of experiment [6] is Pro-neuregulin-1, membrane-bound isoform (Homo sapiens) (UniProt Q02297). Nature of the experiment: small molecules binding neuregulin-1 protein – biochemical, small-molecule microarray, fluorescence 635/667, psychiatric disease protein project, primary screen (AID 1075).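 Note: score combines 667 nm spot fluorescence with signal to noise.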 Particulars: NRG1 binding, 635 nm fluorescence, higher = more signal.
Experiment [7] deals with Neuregulin-1 EGF-like domain. The experiment in a line: small molecules binding NRG1 EGF domain – biochemical, small-molecule microarray, 635 nm fluorescence, primary screen (AID 1081).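 Note: binding of the protein to compounds printed on small-molecule microarray slides.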 Particulars: higher = more signal.
The nature of experiment [8]: FRG1 expression reporter modulators in myotubes – cell-based, C2C12 myotubes, firefly/Renilla luciferase, luminescence, FRG1 inhibition for FSHD, primary screen (AID 1084). Particulars: FRG1 promoter luciferase, higher = more signal, called active from +8 up or from −8 down.
A short description of experiment [9]: small molecules captured by biotinylated probe aFST – biochemical, small-molecule microarray, fluorescence 635/667, stem cell growth factor project, primary screen (AID 1086).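 Note: score merges 667 nm fluorescence with signal-to-noise of each printed compound spot.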 Particulars: higher = more signal.
A short description of experiment [10]: binders of probe aHhip on microarray, primary screen, stem cell growth factor project, biochemical, small-molecule microarray, fluorescence 635/667 (AID 1087).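 Note: score merges spot fluorescence at 667nm with spot signal to noise ratio.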 Particulars: higher = more signal.
Experiment [11] has as its system PRMT1 (protein arginine N-methyltransferase 1). Nature of the experiment: small molecules binding arginine methyltransferase PRMT1 – biochemical, small-molecule microarray, 635 nm fluorescence, primary screen (AID 1088).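 Note: binding of Prmt1 protein to compounds spotted on small-molecule microarray slides.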 The conditions noted are these: higher = more signal.
Experiment [12] can be described thus: growth effects on S. cerevisiae YJM789 – YJM789 clinical isolate, OD600, 24 h, basal, primary screen (AID 1089).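 Note: growth of clinical yeast isolate S. cerevisiae YJM 789 seeded 1000 cells per well; test concentration not given here.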 The conditions noted are these: higher = more signal, called active from +8 up or from −8 down.
The nature of experiment [13]: S. pombe growth modifiers, basal conditions – strain 972, OD600, 24 h, no modulator, primary screen (AID 1090).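 Note: basal condition with compound alone and no growth modifier present; test concentration not given here.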 The conditions noted are these: S. pombe 972 growth, higher = more signal, called active from +8 up or from −8 down.
A short description of experiment [14]: budding yeast growth modifiers under rapamycin – strain BY4716, OD600, 96 h, primary screen (AID 1091). Note: test concentration not given here. Particulars: S. cerevisiae BY4716 + rapamycin, higher = more signal, called active from +8 up or from −8 down.
Experiment [15] deals with Torsin-1A-interacting protein 2 (Homo sapiens) (UniProt Q8NFQ8). The experiment in a line: small molecules binding lysate-expressed LULL1 – cell lysate, human LULL1 lysate, 635/667 nm fluorescence, primary screen (AID 1092).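 Note: probe is lysate of COS7 cells overexpressing human LULL1; score merges per-feature 667 nm fluorescence with signal-to-noise.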 Particulars: small-molecule microarray, hLULL1 lysate binding, 635 nm fluorescence; higher = more signal.
Experiment [16] in a line: optical density change of DRC41 E. coli – strain DRC41, OD650, 24 h, E. coli filamentation project, primary screen (AID 1093).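 Note: MC1000 strain lacking acrAB efflux and sulA so SOS filamentation is blocked; test concentration not given here.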 Particulars: E. coli DRC41 growth, higher = more signal, called active from +8 up or from −8 down.
Experiment [17] in a line: probe aLefty2 binding to arrayed compounds – biochemical, biotinylated probe, 635/667 nm fluorescence, primary screen (AID 1094).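 Note: score merges spot fluorescence near 667 nm with spot signal-to-noise ratio.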 Particulars: small-molecule microarray, higher = more signal.
In experiment [18] the test system is Noggin (protein binding on small-molecule microarray). The experiment in a line: small molecules binding Noggin protein – biochemical, 635/667 nm fluorescence, primary screen (AID 1095).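 Note: score merges 667 nm feature fluorescence with signal to noise over triplicate slides.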 Particulars: 635 nm fluorescence, higher = more signal.
Experiment [19] has as its target Neurogenic locus notch homolog protein 3 (Homo sapiens) (UniProt Q9UM47). The experiment in a line: small molecules binding NOTCH3 protein – biochemical, 635/667 nm fluorescence, primary screen (AID 1096). The conditions noted are these: small-molecule microarray, 635 nm fluorescence, higher = more signal.
Experiment [20] is described as follows: probe aEGFR binding to arrayed compounds – biochemical, biotinylated probe, 635/667 nm fluorescence, primary screen (AID 1097).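 Note: probe is a biotinylated anti-EGFR antibody binding compounds printed on slides; score combines fluorescence near 667 nm and signal to noise of each spot.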 Particulars: small-molecule microarray, higher = more signal.

Structures are written as SMILES. Activity calls are given as the source filed them.

Neurogenic locus notch homolog protein 3 (Homo sapiens), sequence (Q9UM47 whole entry, looked up): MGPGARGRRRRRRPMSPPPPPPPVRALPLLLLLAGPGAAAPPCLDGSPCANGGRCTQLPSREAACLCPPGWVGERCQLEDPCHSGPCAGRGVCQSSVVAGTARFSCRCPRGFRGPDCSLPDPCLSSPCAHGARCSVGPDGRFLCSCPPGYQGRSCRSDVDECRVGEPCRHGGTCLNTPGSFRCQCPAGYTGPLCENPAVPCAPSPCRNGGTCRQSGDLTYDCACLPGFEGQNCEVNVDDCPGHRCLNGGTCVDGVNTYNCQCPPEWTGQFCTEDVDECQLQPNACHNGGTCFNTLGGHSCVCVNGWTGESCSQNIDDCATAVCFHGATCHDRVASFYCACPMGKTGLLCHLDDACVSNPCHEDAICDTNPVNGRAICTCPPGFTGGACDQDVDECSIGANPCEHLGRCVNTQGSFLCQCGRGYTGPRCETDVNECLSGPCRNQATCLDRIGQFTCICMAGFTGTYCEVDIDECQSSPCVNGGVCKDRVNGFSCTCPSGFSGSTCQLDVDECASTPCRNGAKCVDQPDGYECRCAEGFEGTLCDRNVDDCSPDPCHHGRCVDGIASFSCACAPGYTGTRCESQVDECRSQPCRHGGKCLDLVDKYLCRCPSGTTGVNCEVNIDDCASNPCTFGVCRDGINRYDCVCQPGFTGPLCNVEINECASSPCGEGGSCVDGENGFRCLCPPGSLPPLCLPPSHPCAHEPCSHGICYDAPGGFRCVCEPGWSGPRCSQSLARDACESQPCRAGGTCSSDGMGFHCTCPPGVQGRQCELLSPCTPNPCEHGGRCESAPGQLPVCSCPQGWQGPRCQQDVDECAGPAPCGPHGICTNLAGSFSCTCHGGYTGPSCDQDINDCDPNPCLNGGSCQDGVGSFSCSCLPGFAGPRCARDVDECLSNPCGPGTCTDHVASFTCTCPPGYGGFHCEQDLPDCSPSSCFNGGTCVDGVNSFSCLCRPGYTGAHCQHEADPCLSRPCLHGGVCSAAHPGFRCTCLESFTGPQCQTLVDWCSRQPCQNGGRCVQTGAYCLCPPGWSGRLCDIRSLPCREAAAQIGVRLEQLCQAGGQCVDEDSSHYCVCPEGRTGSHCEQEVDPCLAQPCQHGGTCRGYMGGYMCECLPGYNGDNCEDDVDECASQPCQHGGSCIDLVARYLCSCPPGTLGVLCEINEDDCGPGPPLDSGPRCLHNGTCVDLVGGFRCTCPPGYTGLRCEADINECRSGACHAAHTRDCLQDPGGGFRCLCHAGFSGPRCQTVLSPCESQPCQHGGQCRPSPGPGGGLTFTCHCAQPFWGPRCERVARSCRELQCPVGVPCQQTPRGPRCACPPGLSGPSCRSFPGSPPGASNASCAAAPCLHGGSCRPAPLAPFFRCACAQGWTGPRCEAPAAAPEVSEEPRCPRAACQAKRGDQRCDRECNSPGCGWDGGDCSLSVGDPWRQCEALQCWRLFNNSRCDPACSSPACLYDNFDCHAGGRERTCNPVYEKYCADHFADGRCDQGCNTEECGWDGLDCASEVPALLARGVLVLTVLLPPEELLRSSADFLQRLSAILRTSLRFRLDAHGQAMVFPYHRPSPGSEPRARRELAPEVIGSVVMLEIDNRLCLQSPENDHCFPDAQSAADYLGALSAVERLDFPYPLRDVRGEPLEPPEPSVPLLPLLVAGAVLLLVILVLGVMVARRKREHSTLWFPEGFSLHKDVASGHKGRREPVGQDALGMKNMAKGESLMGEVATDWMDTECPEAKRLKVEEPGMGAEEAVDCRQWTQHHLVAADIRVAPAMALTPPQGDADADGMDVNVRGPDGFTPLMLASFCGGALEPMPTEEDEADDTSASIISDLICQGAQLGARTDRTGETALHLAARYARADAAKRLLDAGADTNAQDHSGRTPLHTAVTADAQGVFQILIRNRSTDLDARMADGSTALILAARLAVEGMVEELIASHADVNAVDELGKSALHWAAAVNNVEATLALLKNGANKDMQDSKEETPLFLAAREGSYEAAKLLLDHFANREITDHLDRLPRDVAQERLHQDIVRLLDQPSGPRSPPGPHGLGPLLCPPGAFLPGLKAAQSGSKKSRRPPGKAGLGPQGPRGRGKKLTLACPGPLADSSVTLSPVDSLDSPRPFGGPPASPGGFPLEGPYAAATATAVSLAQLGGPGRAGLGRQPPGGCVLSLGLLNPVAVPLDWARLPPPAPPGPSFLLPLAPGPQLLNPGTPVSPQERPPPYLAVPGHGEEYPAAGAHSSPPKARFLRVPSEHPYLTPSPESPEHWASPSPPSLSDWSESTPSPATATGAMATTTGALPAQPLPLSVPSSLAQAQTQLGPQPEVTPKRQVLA
Pro-neuregulin-1, membrane-bound isoform (Homo sapiens), sequence (Q02297 whole entry, looked up, the tested form may be a part, canonical isoform): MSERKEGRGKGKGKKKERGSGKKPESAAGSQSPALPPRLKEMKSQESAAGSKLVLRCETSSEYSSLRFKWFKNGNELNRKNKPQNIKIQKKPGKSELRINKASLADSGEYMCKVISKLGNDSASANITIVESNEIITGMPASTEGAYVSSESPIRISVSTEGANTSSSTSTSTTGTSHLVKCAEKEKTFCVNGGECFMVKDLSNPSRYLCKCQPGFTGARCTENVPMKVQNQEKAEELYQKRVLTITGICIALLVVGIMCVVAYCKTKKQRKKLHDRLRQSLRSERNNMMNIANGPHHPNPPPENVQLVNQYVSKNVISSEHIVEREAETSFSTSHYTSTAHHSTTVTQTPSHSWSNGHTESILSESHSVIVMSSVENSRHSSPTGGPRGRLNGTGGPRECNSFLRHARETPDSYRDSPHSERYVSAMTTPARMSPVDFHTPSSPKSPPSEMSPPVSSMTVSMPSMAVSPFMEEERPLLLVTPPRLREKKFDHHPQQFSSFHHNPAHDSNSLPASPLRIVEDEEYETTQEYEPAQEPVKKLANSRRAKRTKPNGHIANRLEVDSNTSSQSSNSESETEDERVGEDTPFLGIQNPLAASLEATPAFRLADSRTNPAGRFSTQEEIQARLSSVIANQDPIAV
Torsin-1A-interacting protein 2 (Homo sapiens), sequence (Q8NFQ8 whole entry, looked up): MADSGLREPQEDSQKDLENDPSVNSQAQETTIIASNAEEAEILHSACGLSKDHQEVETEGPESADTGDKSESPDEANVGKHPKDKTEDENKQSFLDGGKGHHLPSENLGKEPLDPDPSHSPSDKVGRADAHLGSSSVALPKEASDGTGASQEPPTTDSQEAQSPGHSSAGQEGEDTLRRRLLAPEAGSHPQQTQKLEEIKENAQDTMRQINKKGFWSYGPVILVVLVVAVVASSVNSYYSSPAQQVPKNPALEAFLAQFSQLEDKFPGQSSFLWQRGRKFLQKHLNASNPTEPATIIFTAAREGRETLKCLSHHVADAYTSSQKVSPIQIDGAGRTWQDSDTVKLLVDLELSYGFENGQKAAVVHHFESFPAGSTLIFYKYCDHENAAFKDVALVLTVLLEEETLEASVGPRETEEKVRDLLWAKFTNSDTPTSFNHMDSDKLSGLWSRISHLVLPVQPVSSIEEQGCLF

Consider `CC(C)C[C@@H]1NC(=O)[C@@]23C(=O)N[C@@H](Cc4ccccc4)C2[C@H](C)[C@@]2(C)O[C@H]2C3/C=C/C/C=C\CNC(=O)[C@@H](CC(C)C)NC1=O` (stereo not given in full), for which the composite z-score in experiment [1] is -0.47; in [2] it was -0.0387; in experiment [3], -0.0878; in [4] it was 0.159; in experiment [5] it was 0.416; in experiment [6] it was 0.345. Moreover, the composite z-score in experiment [7] is 0.97; in [9] it was 0.355; in [10], -0.206; in experiment [11], 1.55; in [15], 2.16; in experiment [17] it was -0.184. Moreover, the composite z-score in [18] was 0.914; in experiment [19], 0.895; in experiment [20] it was -0.0814. In addition, the z-score is 2.49 (inactive) in experiment [8]; -0.652 (inactive) in [12]; -17.9 (active) in experiment [13]; 0.241 (inactive) in experiment [14]; -0.313 (inactive) in experiment [16].
For the compound `CN1C(=O)C2C=CC(C(O)c3ccc(-c4ccccc4)s3)N(Nc3ccccc3)C2C1=O` (stereo not given), the composite z-score in [1] stood at 0.876; in [2], 0.358; in experiment [3], 0.0754; in experiment [4], 0.454; in [5], 1.67; in experiment [6], 1.43. Further, the composite z-score in experiment [7] worked out at 1.09; in [9] it was 1.15; in [10], 0.245; in [11], 0.932; in [15], 2.91; in experiment [17], 0.182. The figures for the composite z-score in experiment [18], in experiment [19] and in [20] were -0.399, 1.11 and -0.0043, respectively. Besides, the z-score in experiment [8] was 0.0583 (inactive); in experiment [12], -1.29 (inactive); in experiment [13], 0.447 (inactive); in [14], 0.164 (inactive); in [16] it was -0.576 (inactive).
For `O=C1N(CCS(=O)(=O)c2ccccc2)c2ccccc2[C@@H]2OC(c3ccc(OCCCO)cc3)=N[C@]12CCS(=O)(=O)c1ccccc1`, the composite z-score amounted to 0.359 in experiment [1]; 0.145 in experiment [2]; 0.0069 in [3]; 0.291 in [4]; 1.44 in [5]; 0.195 in [6]. In addition, the composite z-score in experiment [7] came out at 1.28; in experiment [9] it was 0.855; in [10], 0.0053; in experiment [11] it was 1.54; in [15], 3.46; in experiment [17], 0.471. The results for the composite z-score in experiment [18], in experiment [19] and in experiment [20] were 0.833, 1.14 and -0.0333, respectively. Further, the z-score in experiment [8] was -3.3 (inactive); in [12], 0.864 (inactive); in experiment [13], 1.78 (inactive); in experiment [14] it was 4.01 (inactive); in [16], 0.678 (inactive).
Regarding `CN(C)C(=O)[C@@]1(CCS(=O)(=O)c2ccccc2)N=C(c2ccc(OCCCO)cc2)O[C@H]1c1ccccc1N=[N+]=[N-]`, the composite z-score is -0.35 in [1]; 0.259 in experiment [2]; 0.167 in [3]; 0.792 in [4]; 1.32 in experiment [5]; 1.55 in experiment [6]. The composite z-score in experiment [7] was 0.551; in experiment [9] it was 1.49; in [10], -0.0994; in experiment [11] it was 1.55; in experiment [15], 3.1; in experiment [17] it was 0.0554. The figures for the composite z-score in [18], in [19] and in experiment [20] were 0.987, 1.11 and -0.0168, respectively. The z-score in experiment [8] is 0.401 (inactive); in experiment [12] it was -1.01 (inactive); in experiment [13], -0.173 (inactive); in experiment [14] it was 0.914 (inactive); in experiment [16] it was 0.635 (inactive).
As to `[N-]=[N+]=NCc1ccccc1C[C@]1(C(=O)NCc2ccccc2)N=C(c2ccc(OCCCO)cc2)O[C@H]1c1ccccc1CN=[N+]=[N-]`, the composite z-score was 1.79 in experiment [1]; 0.227 in [2]; 0.14 in experiment [3]; 0.0819 in experiment [4]; 1.13 in [5]; 1.73 in experiment [6]. Besides, the composite z-score in experiment [7] is 1.16; in [9], 0.654; in experiment [10] it was -0.082; in experiment [11], 1.37; in experiment [15] it was 3.25; in [17], -0.106. For the same compound, the composite z-score in [18] was -0.243; in experiment [19] it was 0.561; in experiment [20] it was 0.0506. Also, the z-score in experiment [8] was 0.976 (inactive); in [12], 1.27 (inactive); in experiment [13], 0.736 (inactive); in [14], 22.6 (active); in experiment [16], 1.79 (inactive).
